Assay [1] addresses 3',5'-cyclic-AMP phosphodiesterase 4B (Homo sapiens) (UniProt Q07343). As to the kind of experiment: qHTS Assay for Inhibitors of PDE-IV (AID 607; active = well fitted activation curve with a large enough effect in the main read-out, with a control signal flat, not every such curve was filed as active; also: potency is read from the fitted curve at half-maximal effect). A digest of the protocol:
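Live HEK293 cells with a modified cyclic nucleotide-gated (CNG) channel report intracellular cAMP via membrane-potential dye fluorescence (ex 535/em 590 nm). Endogenous PDE-IV was targeted. Compounds were tested at up to 22.9 uM final; RO 20-1724 100 uM served as control.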
Background: qHTS replaces the single test concentration by a dilution series.

Assay [2] concerns the target Guanine nucleotide-binding protein G(i) subunit alpha-1 (Homo sapiens) (UniProt P63096). As to the kind of experiment: qHTS Assay for Inhibitors of RGS12 GoLoco Motif Activity (Green Fluorophore) (AID 879).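 Also: negative values mean loss of peptide binding seen as reduced polarization.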 Summed up:
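Fluorescence polarization assay: 50 nM Gαi1 with 10 nM FITC-labeled RGS12 GoLoco peptide in 10 mM Tris pH 7.5, 150 mM NaCl, 0.1 mM GDP, 0.05% NP40, 10 min at room temperature with compound.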

Assay [3] is described as follows: Cell Viability - Mesenchymal (AID 546).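 Also: cells exposed to compound for 40 hours before reading.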 Summed up:
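Human kidney mesenchymal cells from normal renal glomeruli, 1000 cells/well, rested 5 hr at 37 °C, then treated 40 hr at 37 °C in complete medium. Cellular ATP read by CellTiter-Glo luminescence; AC50 from Hill-equation fits.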

The nature of assay [4]: Cellular Toxicity (caspase-3) HepG2 (AID 654).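 Also: cells exposed to compound for 16 hours before reading.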 Summed up:
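qHTS, HepG2, 1500 cells/well, complete medium; cpd 16 h 37 °C; Caspase-Glo 3/7, 20 min RT; lum. Norm: DMSO vs 100 uM tamoxifen; AC50 Hill fit.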

The nature of assay [5]: Cellular Toxicity (caspase-3) Jurkat (AID 655).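 Also: cells exposed to compound for 16 h at 37 °C before reading.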 Summed up:
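Jurkat cells (5000/well) in complete medium were treated with compounds for 16 hr at 37 °C, then Caspase-Glo 3/7 luminescence was read after 20 min at room temperature. Data normalized to DMSO (basal) and 100 uM tamoxifen (100%); AC50 from Hill fit.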

Assay [6] in a line: Cellular Toxicity (caspase-3) HUV-EC-C (AID 656). Summed up: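 HUV-EC-C endothelial cells, 1000/well, were pre-incubated 5 hr at 37°C, then exposed to compounds for 16 hr at 37°C. Caspase-Glo 3/7 luminescence was read after 20 min at room temperature. AC50 came from Hill fits, normalized to DMSO and 100 uM tamoxifen.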
Assay [7] is described as follows: Cellular Toxicity (caspase-3) SHSY5Y (AID 657). A digest of the protocol:
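SH-SY5Y human neuroblastoma cells (1500/well) were treated with compounds for 16 h at 37 °C, then Caspase-Glo 3/7 luminescence was read after 1 h at room temperature. Data normalized to DMSO and 10 uM staurosporine; AC50 from Hill fits.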

The nature of assay [8]: Cellular Toxicity (caspase-3) BJ (AID 658). A digest of the protocol:
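BJ human foreskin fibroblasts, 1000 cells/well, treated 16 hours at 37 °C in complete medium; caspase 3/7 activity by Caspase-Glo luminescence after 1 hr at room temperature. Normalized to DMSO and 10 uM staurosporine; AC50 from Hill fits.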

Assay [9] can be described thus: Cellular Toxicity (caspase-3) MRC-5 (AID 659). A digest of the protocol: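 MRC-5 human normal lung fibroblasts, 1500 cells/well, treated 16 h at 37 °C in complete medium. Caspase 3/7 measured by Caspase-Glo luminescence after 1 h at room temperature. Normalized to DMSO and 10 uM staurosporine; AC50 from Hill fit.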
Assay [10] can be described thus: Cellular Toxicity (caspase-3) Mesangial (AID 660).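 Also: combined caspase 3 and 7 activity read by Caspase-Glo luminescence.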 A digest of the protocol:
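Concentration-response qHTS: compound-induced rise in caspase 3/7 luminescence in human mesangial cells after 16 h, normalized to DMSO and 100 uM tamoxifen controls.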

A short description of assay [11]: Cellular Toxicity (caspase-3) SK-N-SH (AID 661). A digest of the protocol: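 Caspase 3/7 activation is measured as a luminescence increase from aminoluciferin released by substrate cleavage in SK-N-SH cells after 16 hr compound treatment; values are AC50 from concentration-response curves.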
The nature of assay [12]: Cellular Toxicity (caspase-3) H-4-II-E (AID 663).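 Also: cells exposed to compound for 16 hr before readout.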 A digest of the protocol: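 Rat hepatoma H-4-II-E cells (1500/well) plated 5 hr, then exposed to compound titrations for 16 hr at 37 °C. Caspase-Glo 3/7 luminescence read after 20 min at RT; data normalized to DMSO and 100 uM tamoxifen, AC50 from Hill fits.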
Assay [13] is described as follows: Cellular Toxicity (caspase-3) Hek293 (AID 664).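 Also: cells exposed to compound for 16 h at 37 °C before readout.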 A digest of the protocol:
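Activation of caspase-3/7 is measured as increased luminescence from cleaved peptide-aminoluciferin substrate in HEK293 cells treated 16 hours at 37 °C. AC50 values come from Hill-equation fits of concentration-response data.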

Assay [14] can be described thus: Cellular Toxicity (caspase-3) N2a (AID 665).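 Also: compound exposure lasted 16 h at 37 °C before readout.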 Summed up:
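Plated mouse neuroblastoma N2a cells received titrated compounds for 16 h in complete medium. Caspase activity was then detected with a peptide-aminoluciferin luminescent reagent.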

A short description of assay [15]: Cellular Toxicity (caspase-3) NIH 3T3 (AID 666).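 Also: caspase signal read after 16 h compound exposure.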 A digest of the protocol: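 Concentration-response qHTS in NIH 3T3 mouse fibroblasts scores caspase-3/7 activation as rising luminescence after 16 hr compound exposure. Signals are scaled between DMSO-only and 100 uM tamoxifen.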
Assay [16] in a line: Cellular Toxicity (caspase-3) Renal Proximal Tubule (AID 667).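 Also: cells exposed to compound for 16 hours at 37 °C before detection.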 Summed up:
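Primary rat proximal tubule cells, 1000/well, 5 h plating at 37 °C, then compound 16 h at 37 °C. Caspase-Glo 3/7 reagent, 1 h RT, luminescence. Normalized to DMSO (basal) and 10 uM staurosporine (100%); Hill-fit AC50.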

The target of assay [17] is Cytochrome P450 2C9 (Homo sapiens) (UniProt P11712). As to the kind of experiment: qHTS Assay for Inhibitors and Substrates of Cytochrome P450 2C9 (AID 883). Also: nearly all actives have a fitted effect of over 60% in size. A digest of the protocol:
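Signal: luciferase luminescence reporting luciferin produced by CYP2C9. Conditions: 10nM enzyme, Luciferin-H 100uM at KM, 25mM KPO4, 37C, 60 min NADPH-driven reaction. Reference: 57uM sulphaphenazole as 100% inhibition.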

The target in assay [18] is Cytochrome P450 3A4 (Homo sapiens) (UniProt P08684). As to the kind of experiment: qHTS Assay for Inhibitors and Substrates of Cytochrome P450 3A4 (AID 884). Also: series mostly up to about 57 µM; nearly all actives have a fitted effect of over 50% in size. Summed up:
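20 nM human CYP3A4 with 25 uM Luciferin-PPXE (at KM) in 200 mM KPO4, preincubated 10 min with compound; NADPH regeneration started a 60 min RT reaction. Luciferin detected by luminescence, normalized to 57 uM ketoconazole as full inhibition.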

The target in assay [19] is Cytochrome P450 2D6 (Homo sapiens) (UniProt P10635). Nature of the assay: qHTS Assay for Inhibitors and Substrates of Cytochrome P450 2D6 (AID 891).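 Also: luciferin methyl ether substrate demethylated by CYP2D6 with NADPH regeneration; nearly all actives have a fitted effect of over 60% in size.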 A digest of the protocol: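 Human CYP2D6 (5 nM) with 30 uM Luciferin-ME EGE (at Km) in 100 mM KPO4, compound preincubated 10 min, then NADPH regeneration system for 60 min at room temperature. Luciferin read by luminescence; normalized to 1.43 uM quinidine.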

Assay [20] addresses Cytochrome P450 3A4 (Homo sapiens) (UniProt P08684). As to the kind of experiment: qHTS Assay for Activators of Cytochrome P450 3A4 (AID 885). Also: nearly all actives have a fitted effect of over 65% in size. Summed up:
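Quantitative HTS format: compounds preincubated with 20nM human CYP3A4 and Luciferin-PPXE substrate at KM, reaction started by NADPH regeneration, stopped after 60 min, luciferase luminescence read 20 min later.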

Records with an inconclusive call do not appear. Active and inactive are the calls of the source. Unless noted, calls follow the shape of the dose curve; as a rule, active = well fitted curve in the direction sought with a large enough effect; inconclusive = small, poorly fitted or top-dose-only effect, or another doubt; inactive = no such curve, though single readings can be large; an effect the other way counts as inactive or inconclusive.

Chain of Guanine nucleotide-binding protein G(i) subunit alpha-1 (Homo sapiens) (P63096 whole entry, looked up): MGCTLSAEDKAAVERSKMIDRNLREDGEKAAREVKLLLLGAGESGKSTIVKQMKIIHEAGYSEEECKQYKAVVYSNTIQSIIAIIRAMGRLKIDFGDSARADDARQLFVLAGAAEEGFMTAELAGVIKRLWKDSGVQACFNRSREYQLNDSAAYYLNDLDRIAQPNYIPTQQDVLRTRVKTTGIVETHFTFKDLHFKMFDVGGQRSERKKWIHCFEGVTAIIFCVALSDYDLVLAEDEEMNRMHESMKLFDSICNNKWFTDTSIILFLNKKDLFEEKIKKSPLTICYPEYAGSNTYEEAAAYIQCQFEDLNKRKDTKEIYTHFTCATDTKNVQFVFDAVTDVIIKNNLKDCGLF
Chain of 3',5'-cyclic-AMP phosphodiesterase 4B (Homo sapiens) (Q07343 whole entry, looked up): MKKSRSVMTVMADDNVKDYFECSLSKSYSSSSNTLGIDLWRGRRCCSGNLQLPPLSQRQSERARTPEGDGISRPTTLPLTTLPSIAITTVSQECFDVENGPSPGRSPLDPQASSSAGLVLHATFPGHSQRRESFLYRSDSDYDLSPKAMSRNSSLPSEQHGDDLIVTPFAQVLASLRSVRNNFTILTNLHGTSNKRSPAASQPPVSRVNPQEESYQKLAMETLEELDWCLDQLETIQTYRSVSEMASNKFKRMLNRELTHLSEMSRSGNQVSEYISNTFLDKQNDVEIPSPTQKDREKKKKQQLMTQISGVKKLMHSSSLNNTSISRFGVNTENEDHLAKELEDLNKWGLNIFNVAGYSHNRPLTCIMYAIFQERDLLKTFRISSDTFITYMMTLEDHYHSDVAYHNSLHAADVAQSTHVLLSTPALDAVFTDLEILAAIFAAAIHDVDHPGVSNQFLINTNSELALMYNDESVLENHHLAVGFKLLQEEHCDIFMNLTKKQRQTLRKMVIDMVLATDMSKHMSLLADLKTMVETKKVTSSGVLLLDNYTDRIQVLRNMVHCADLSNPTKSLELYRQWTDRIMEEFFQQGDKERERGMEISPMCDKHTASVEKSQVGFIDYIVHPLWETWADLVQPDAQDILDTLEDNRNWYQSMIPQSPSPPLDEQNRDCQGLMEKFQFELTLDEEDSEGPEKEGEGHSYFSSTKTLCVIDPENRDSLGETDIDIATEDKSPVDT
Chain of Cytochrome P450 2D6 (Homo sapiens) (P10635 whole entry, looked up): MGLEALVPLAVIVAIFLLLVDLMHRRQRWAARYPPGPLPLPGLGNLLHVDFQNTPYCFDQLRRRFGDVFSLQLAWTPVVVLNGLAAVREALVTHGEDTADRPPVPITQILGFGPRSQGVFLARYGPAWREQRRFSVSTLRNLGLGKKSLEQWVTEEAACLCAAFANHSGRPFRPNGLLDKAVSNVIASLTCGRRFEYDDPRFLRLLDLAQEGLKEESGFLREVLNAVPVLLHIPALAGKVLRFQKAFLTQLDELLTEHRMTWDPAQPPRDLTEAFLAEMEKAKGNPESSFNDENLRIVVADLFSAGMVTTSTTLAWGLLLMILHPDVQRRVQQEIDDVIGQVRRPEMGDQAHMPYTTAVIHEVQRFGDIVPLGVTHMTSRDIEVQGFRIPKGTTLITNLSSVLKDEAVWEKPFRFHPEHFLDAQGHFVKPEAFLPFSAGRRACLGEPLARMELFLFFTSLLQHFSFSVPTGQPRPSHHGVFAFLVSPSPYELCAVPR
Chain of Cytochrome P450 3A4 (Homo sapiens) (P08684 whole entry, looked up): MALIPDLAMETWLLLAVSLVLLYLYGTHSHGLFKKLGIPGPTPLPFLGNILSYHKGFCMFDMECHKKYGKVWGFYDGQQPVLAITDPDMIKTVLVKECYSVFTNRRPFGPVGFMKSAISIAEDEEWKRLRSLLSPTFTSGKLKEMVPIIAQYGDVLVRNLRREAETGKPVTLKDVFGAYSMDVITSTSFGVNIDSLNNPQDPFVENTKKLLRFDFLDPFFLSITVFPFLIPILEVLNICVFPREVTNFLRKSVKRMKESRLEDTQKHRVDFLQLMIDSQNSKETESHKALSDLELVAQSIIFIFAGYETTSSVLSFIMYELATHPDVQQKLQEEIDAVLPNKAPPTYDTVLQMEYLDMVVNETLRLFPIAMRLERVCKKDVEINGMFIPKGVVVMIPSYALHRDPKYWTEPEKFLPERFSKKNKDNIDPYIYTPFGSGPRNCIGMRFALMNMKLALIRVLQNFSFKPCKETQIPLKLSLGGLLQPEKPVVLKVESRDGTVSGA
Chain of Cytochrome P450 2C9 (Homo sapiens) (P11712 whole entry, looked up): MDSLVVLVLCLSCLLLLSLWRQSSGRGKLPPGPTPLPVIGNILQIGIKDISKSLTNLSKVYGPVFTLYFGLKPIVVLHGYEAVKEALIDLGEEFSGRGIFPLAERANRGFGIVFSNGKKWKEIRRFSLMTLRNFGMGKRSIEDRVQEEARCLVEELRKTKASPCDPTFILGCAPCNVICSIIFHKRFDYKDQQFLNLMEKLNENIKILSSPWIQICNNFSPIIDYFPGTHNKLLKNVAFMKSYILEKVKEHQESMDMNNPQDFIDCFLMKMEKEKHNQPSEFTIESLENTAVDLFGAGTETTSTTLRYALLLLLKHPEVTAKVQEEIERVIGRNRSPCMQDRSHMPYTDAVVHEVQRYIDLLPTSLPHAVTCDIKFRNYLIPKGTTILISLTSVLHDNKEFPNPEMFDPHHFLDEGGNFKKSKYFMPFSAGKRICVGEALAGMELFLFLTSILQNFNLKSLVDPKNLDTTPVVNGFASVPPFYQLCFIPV

Consider `NC(N)=[N+]1CCc2ccccc2C1`, for which the Potency entry in [1] and in assay [2] was “inactive” throughout.
For the compound `CCCCCC[C@@H]([C@@H](C)O)n1cnc2c(N)ncnc21`, in assay [1], the Potency result is “inactive”.
On the same count and under the same terms, under `Nn1nnc2ccccc21` stands “inactive”.
For the compound `CCCn1c(=O)c2[nH]c(-c3ccc(S(=O)(=O)O)cc3)nc2n(CCC)c1=O`, the Potency result in assay [1] and in assay [2] was “inactive” each time.
Take `Cc1ccc2c(c1)C(N1CCN(C)CC1)=Nc1cccnc1N2`: the Potency result in assay [1] and in assay [2] was “inactive” each time.
With `CC1CCN(CC[C@H]2CCCN2S(=O)(=O)c2cccc(O)c2)CC1`, the Potency result in assay [1] was “inactive”.
With `NCCCCN=C(N)N`, the Potency entry in assay [1] and in [2] was “inactive” in each case.
In the case of `O=C(O)C1=CCCN(CCON=C(c2ccccc2)c2ccccc2)C1`, the Potency entry in assay [1] and in [2] was “inactive” in each case.
Regarding `CCCCCCCCCCCCCCC[C@H](O)[C@H](N)CO`, the Potency result in assay [1] is “inactive”.
For the compound `Cc1nc(N=Nc2ccc(S(=O)(=O)O)cc2S(=O)(=O)O)c(COP(=O)(O)O)c(C=O)c1O`, the Potency entry in assay [1] and in assay [2] was “inactive” throughout.
Turning to `N=C(N)c1ccc(OCCCCCOc2ccc(C(=N)N)cc2)cc1` (tested in a mixture with another compound), in assay [1], the Potency result was “inactive”.
Same read-out and setting: with `O=c1[nH]c(=O)c2nc3ccccc3nc2[nH]1` the entry was “inactive”.
On to `CCN(c1nc(N)c(C(=O)N=C(N)N)nc1Cl)C(C)C`, for which the Potency entry in [1] and in assay [2] was “inactive” each time.
Take `O=C(O)c1cc(=O)cc(C(=O)O)[nH]1`: in assay [1], the Potency entry was “inactive”.
On to `CCCc1c(OCCCOc2ccc(OCC(=O)O)cc2)ccc(C(C)=O)c1O`, for which the Potency result in assay [1] and in assay [2] was “inactive” throughout.
Turning to `COc1ccc(C(=O)NCc2cccnc2)cc1C(=O)NCc1cccnc1`, the Potency entry in assay [1] is “inactive”.
On the same count and under the same terms, with `CCCn1c(=O)c(C)cn2nc(N)nc12` the figure was 151 nM (active).
Turning to `COc1cc(CNC(=O)CCCCCCC(C)C)ccc1O`, in assay [1], the Potency result was “inactive”.
As for `N#C/C(=C\c1ccc(O)c(O)c1)C(=O)NCCCNC(=O)/C(C#N)=C/c1ccc(O)c(O)c1`, the Potency result in [1] and in [2] was “inactive” in each case.
In the case of `O=c1cc(-c2ccccc2)[nH]c2nc(Cl)ccc12`, the Potency entry in assay [1] and in assay [2] was “inactive” in each case.
For `C#CCn1c(=O)c2c(ncn2C)n(C)c1=O`, the Potency entry in [1] and in assay [2] was “inactive” each time.
`CC(=O)C(C)=O`: the compound was classed as inactive in assay [3], in [4], in assay [5], in assay [6], in assay [7] and in assay [8]. Further, the outcome in assay [9], in [10], in assay [11], in assay [12], in [13] and in [14] was inactive. Moreover, the result in [15] and in [16] was inactive. The Potency result in assay [1], in [17], in assay [18] and in assay [19] was “inactive” in each case.
For `CCC(=O)N1CCN(C(=O)c2ccccc2)CC1`, the Potency entry in assay [1] was “inactive”.
On to `CCCCCCCCCCCCCCSCC(=O)O`, for which the Potency result in [1] and in assay [2] was “inactive” each time.
`CC(C)NC[C@H](O)COc1cccc2ccccc12`: the Potency result in assay [1] is “inactive”.
Consider `NC(=O)c1ccccc1`, for which the compound was called inactive in [3], in assay [4], in [5], in assay [6], in assay [7] and in assay [8]. Moreover, the outcome in assay [9], in assay [10], in assay [11], in assay [12], in [13] and in [14] was inactive. Further, the result in assay [15] and in assay [16] was inactive. For the same compound, the Potency result in assay [1], in assay [2], in assay [17], in assay [20] and in assay [19] was “inactive” throughout.

The record behind these values is PubChem BioAssay (NCATS).
